Inconclusive results are not listed. Active and inactive are the calls of the source. Calls come from the whole dose curve; as a rule, active = well fitted inhibition curve with a large enough effect; inconclusive = small, poorly fitted or top-dose-only effect; inactive = flat fitted curve, though single readings scatter.
Tests used:
Test in all cases: qHTS profiling for inhibitors of Plasmodium falciparum proliferation (AID 504749); note: nearly all actives have a fitted effect of over 60% in size
Conditions in all cases: P. falciparum in erythrocytes, SYBR Green DNA, 72 h; series mostly up to 28.7 µM
[1] = tested on: ATS189
How it was run: (§1)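 Readout was DNA-dye fluorescence from lysed cultures, ex 485/em 535 nm. Parasitized red cells had grown 72 h with compound; data scaled between 0.29 uM artemisinin and DMSO wells and corrected using vehicle-only plates.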

[2] = tested on: ATS95
How it was run: as §1

[3] = tested on: C2A
How it was run: as §1

[4] = tested on: CP185
How it was run: as §1

[5] = tested on: CP191
How it was run: as §1

[6] = tested on: CP192
How it was run: as §1

[7] = tested on: CP194
How it was run: as §1

[8] = tested on: CP201
How it was run: as §1

[9] = tested on: CP203
How it was run: as §1

[10] = tested on: CP211
How it was run: as §1

[11] = tested on: CP215
How it was run: as §1

[12] = tested on: CP217
How it was run: as §1

[13] = tested on: CP237
How it was run: as §1

[14] = tested on: CP238
How it was run: as §1

[15] = tested on: CP247
How it was run: as §1

[16] = tested on: CP250
How it was run: as §1

[17] = tested on: CP252
How it was run: as §1

[18] = tested on: CP256
How it was run: as §1

[19] = tested on: CP260
How it was run: as §1

[20] = tested on: CP262
How it was run: as §1

Measured: Potency

NCCNC(=O)c1ccc(Cl)cn1
inactive: all assays above

Cl/C(=C\n1cncn1)c1ccc(Cl)cc1Cl
inactive: all assays above

CC(C)Cc1ccc(CC(=O)O)cc1
inactive: all assays above

CCCCCCCCCCCCCCCC(=O)O
inactive: all assays above

CCc1oc2ccccc2c1C(=O)c1cc(Br)c(O)c(Br)c1
not listed: [11]
inactive: all other assays above

O=C(Oc1cccc2cccnc12)c1ccccc1
not listed: [19]
inactive: all other assays above

NC(=S)N/N=C/c1cccnc1
not listed: [15]
inactive: all other assays above

CC(=O)Nc1ccc(CC(=O)O)cc1
inactive: all assays above

OCCOCCN1CCN(C2=Nc3ccccc3Sc3ccccc32)CC1
not listed: [13]
inactive: all other assays above

COc1ccc(/C=N/NC(=O)c2ccncc2)cc1OC
inactive: all assays above

FC1(F)C(F)(F)C(F)(F)C2(F)C(F)(F)C(F)(F)C(F)(F)C(F)(F)C2(F)C1(F)F (stereo not given)
not listed: [19]
inactive: all other assays above
